The values that follow come from a collection of fitness landscapes (doi:10.1126/science.1257360).

B1: PhoQ; a variant is named by its letters at X, in order, P23837 (parent)
chain: MKKLLRLFFPLSLRVRFLLATAAVVLVLSLAYGMVALIGYSVSFDKTTFRLLRGESNLFYTLAKWENNKLHVELPENIDKQSPTMTLIYDENGQLLWAQRDVPWLMKMIQPDWLKSNGFHEIEADVNDTSLLLSGDHSIQQQLQEVREDDDDAEMTHSVAVNVYPATSRMPKLTIVVVDTIPVELKSSYMVWSWFIYVLSANLLLVIPLLWVAAWWSLRPIEALAKEVRELEEHNRELLNPATTRELTSLVRNLNRLLKSERERYDKYRTTLTDLTHSLKTPLXXLQXXLRSLRSEKMSVSDAEPVMLEQISRISQQIGYYLHRASMRGGTLLSRELHPVAPLLDNLTSALNKVYQRKGVNISLDISPEISFVGEQNDFVEVMGNVLDNACKYCLEFVEISARQTDEHLYIVVEDDGPGIPLSKREVIFDRGQRVDTLRPGQGVGLAVAREITEQYEGKIVAGESMLGGARMEVIFGRQHSAPKDE

In all, about 140,000 sequences were measured (“enrichment ratio after two sorts for PhoP signalling”: median about 0, highest 2% from about 11 on). The full list was thinned out, with the highest values kept by preference.

The variants in this experiment derive from B1. Put plainly: enrichment ratio after two sorts for PhoP signalling (ratio (wild type AVST 3.29)); higher = more functional. To be noted: with PhoP (E. coli).
For RSCK, the enrichment ratio was ≤ 0.25.
DWGV: the enrichment ratio was ≤ 0.25.
In the case of FMYR it was ≤ 0.25; in that of FQIQ, ≤ 0.25; in that of MCFN, 4.25.
In the case of NMST it was ≤ 0.25.
Regarding AMST, the enrichment ratio came to 12.2.
Take HKST: the enrichment ratio was ≤ 0.25.
As for DMST, the enrichment ratio was ≤ 0.25.
In the case of TKST it was 15.4; in that of AKST, 6.32.
In the case of YFCR it was 0.754; in that of YQIY, ≤ 0.25.
In the case of WDCT it was ≤ 0.25; in that of MGCY, 29.2.
With RGCY, the enrichment ratio was ≤ 0.25.
For GGCY, the enrichment ratio came out at 16.1.
For MGWY, the enrichment ratio turned out to be 4.8.
In the case of QRCY it was ≤ 0.25; in that of TGCY, 8.48; in that of QHTT, ≤ 0.25.
In the case of KNTT it was ≤ 0.25; in that of ERTE, ≤ 0.25; in that of QKMV, ≤ 0.25.
In the case of TYTC it was ≤ 0.25.
With NMSN, the enrichment ratio was ≤ 0.25.
In the case of TMSG it was 24.1; in that of TMSN, 12.5.
On to MMSN, for which the enrichment ratio is ≤ 0.25.
For KMSG, the enrichment ratio was ≤ 0.25.
In the case of DMSG it was ≤ 0.25; in that of PCVI, ≤ 0.25.
Consider GRTV, for which the enrichment ratio was ≤ 0.25.
In the case of FFSS it was ≤ 0.25; in that of QGSS, 14.4.
With TESS, the enrichment ratio was found to be 15.
In the case of QESS it was 19.7; in that of NESS, ≤ 0.25.
As for MESS, the enrichment ratio was 5.15.
In the case of QRSS it was ≤ 0.25; in that of QDSS, ≤ 0.25.
In the case of FVSS it was ≤ 0.25; in that of IMKM, ≤ 0.25.
Take LFRM: the enrichment ratio is ≤ 0.25.
TWVL: the enrichment ratio was ≤ 0.25.
In the case of WRGV it was ≤ 0.25; in that of KLPK, ≤ 0.25; in that of EIYQ, ≤ 0.25.
In the case of SRCF it was ≤ 0.25; in that of SCCF, 13.7.
In the case of MCCF it was 4.87; in that of KCCF, ≤ 0.25.
For NECF, the enrichment ratio was ≤ 0.25.
In the case of SNCF it was 4.82; in that of CTCF, ≤ 0.25; in that of MECF, ≤ 0.25.
In the case of SQCF it was 11.4; in that of STCF, 15.9; in that of YTCF, 2.21.
Take SECF: the enrichment ratio was 13.9.
Take PQGD: the enrichment ratio was ≤ 0.25.
For YMHS, the enrichment ratio is ≤ 0.25.
In the case of GKRI it was ≤ 0.25; in that of SAIV, 3.88.
In the case of ERRA, the enrichment ratio was ≤ 0.25.
In the case of MTCF it was 1.4; in that of TTCF, 17.7; in that of LTCF, ≤ 0.25.
In the case of IHTH it was ≤ 0.25.
On to LQWA, for which the enrichment ratio was ≤ 0.25.
Regarding TAMY, the enrichment ratio amounted to 17.4.
In the case of KAMY it was ≤ 0.25; in that of TAME, 15.7; in that of KAME, ≤ 0.25.
For TAIE, the enrichment ratio is ≤ 0.25.
In the case of NAMY it was ≤ 0.25.
Take RLHS: the enrichment ratio is ≤ 0.25.
In the case of THTF it was 0.991; in that of SFPM, ≤ 0.25; in that of RSPG, ≤ 0.25.
Regarding QGHL, the enrichment ratio turned out to be 18.3.
In the case of YAHL it was ≤ 0.25.
Consider KSHL, for which the enrichment ratio was ≤ 0.25.
In the case of IAHL it was ≤ 0.25.
For the variant NAHL, the enrichment ratio is ≤ 0.25.
On to FFHL, for which the enrichment ratio is ≤ 0.25.
Turning to KAHL, the enrichment ratio is ≤ 0.25.
In the case of QSHL it was 13.5; in that of QTHL, 4.03.
In the case of THHL it was 2.02.
In the case of TAHL it was 17.4; in that of QAHL, 16.7.
Regarding KINI, the enrichment ratio was ≤ 0.25.
SEPT: the enrichment ratio is ≤ 0.25.
In the case of NNGF it was ≤ 0.25; in that of LQLD, ≤ 0.25.
For the variant NKMF, the enrichment ratio was ≤ 0.25.
Turning to QAQF, the enrichment ratio is ≤ 0.25.
In the case of QAHK it was ≤ 0.25; in that of QAHF, 15.5; in that of QAHM, 22.3.
Turning to QQNF, the enrichment ratio is 16.3.
In the case of NANF it was ≤ 0.25.
In the case of QANF it was 21.
In the case of QLNF it was ≤ 0.25; in that of NQNF, ≤ 0.25; in that of QDHM, ≤ 0.25.
Turning to KANF, the enrichment ratio is ≤ 0.25.
Regarding YAHM, the enrichment ratio is ≤ 0.25.
Take HNRG: the enrichment ratio is ≤ 0.25.
On to WPAL, for which the enrichment ratio was ≤ 0.25.
In the case of GSVC it was ≤ 0.25; in that of LGSN, ≤ 0.25; in that of MHVR, ≤ 0.25.
In the case of WLSV it was ≤ 0.25; in that of WRAR, ≤ 0.25.
On to KRNR, for which the enrichment ratio was ≤ 0.25.
In the case of ECFS it was ≤ 0.25.
In the case of ANNF it was 12.9; in that of SCNF, 14.3.
In the case of CTNF it was ≤ 0.25; in that of KYNF, ≤ 0.25.
Regarding AHNF, the enrichment ratio is 9.49.
In the case of AINF it was 1.66; in that of STNF, 12.6; in that of SLNF, 1.82.
In the case of YTNF it was ≤ 0.25.
In the case of ATNF it was 20.9.
Take GTNF: the enrichment ratio is ≤ 0.25.
In the case of TTNF it was 6.07; in that of PREH, ≤ 0.25.
In the case of GASC it was ≤ 0.25; in that of FFHE, ≤ 0.25.
With DQPT, the enrichment ratio is ≤ 0.25.
In the case of LMDV it was ≤ 0.25; in that of FSAH, 0.363.
In the case of SQND it was ≤ 0.25; in that of IRPQ, ≤ 0.25.
On to YYNE, for which the enrichment ratio was ≤ 0.25.
Consider GEYY, for which the enrichment ratio is ≤ 0.25.
In the case of GEGM it was ≤ 0.25; in that of GEVG, 8.67.
In the case of GEVM it was 13.6; in that of GEVY, 15.9; in that of GEVA, ≤ 0.25.
In the case of ISQH, the enrichment ratio is ≤ 0.25.
On to HWRW, for which the enrichment ratio was ≤ 0.25.
Regarding LGRG, the enrichment ratio was ≤ 0.25.
In the case of HLTF it was ≤ 0.25.
In the case of NNAM it was ≤ 0.25.
With GMTM, the enrichment ratio was ≤ 0.25.
In the case of TNAM it was 15.7.
Consider GMAM, for which the enrichment ratio came to 24.3.
In the case of GIAM it was 33.4; in that of GNAM, 35.8; in that of TNCK, ≤ 0.25.
In the case of GIMD it was ≤ 0.25.
GIRM: the enrichment ratio was ≤ 0.25.
For LNAM, the enrichment ratio is ≤ 0.25.
In the case of MNAM it was 1.4; in that of GMGM, ≤ 0.25.
In the case of RPAK it was ≤ 0.25; in that of YHSF, ≤ 0.25.
In the case of QLDG it was ≤ 0.25.
Turning to PCCG, the enrichment ratio was ≤ 0.25.
In the case of DCDI it was ≤ 0.25; in that of YLVR, ≤ 0.25.
Regarding QLDF, the enrichment ratio is ≤ 0.25.
For the variant IHCL, the enrichment ratio was ≤ 0.25.
In the case of FHCR it was ≤ 0.25.
In the case of VVAM it was ≤ 0.25; in that of LQPE, ≤ 0.25.
With YRAY, the enrichment ratio is ≤ 0.25.
In the case of SGDK it was ≤ 0.25; in that of SGLI, 16.2; in that of SGLA, 8.41.
In the case of SGLT it was 12.3; in that of SGDN, ≤ 0.25.
In the case of SGNT it was ≤ 0.25.
As to KDVP, the enrichment ratio is ≤ 0.25.
RAKD: the enrichment ratio is ≤ 0.25.
In the case of ADSW it was ≤ 0.25.
In the case of AQSI it was 18.6; in that of KKSI, ≤ 0.25; in that of ARSI, ≤ 0.25.
TKSI: the enrichment ratio came to 14.9.
As for TISK, the enrichment ratio is 3.65.
With AISW, the enrichment ratio came out at 11.4.
In the case of TISI it was 16.9.
In the case of HKSI it was ≤ 0.25; in that of WISW, ≤ 0.25; in that of AQRK, ≤ 0.25.
Turning to TISR, the enrichment ratio was found to be 6.92.
In the case of SLDN it was ≤ 0.25; in that of QVPH, ≤ 0.25.
